RORg inh – blocks mouse ROR gamma transcriptional activity. Drosophila S2 Gal4-RORgamma UAS-luciferase reporter, 20 h. Potency, µM (doses to about 53.6 µM), usual class: inhibitors. P51450. 310,000 compounds, 5.4% hits; further: nearly all actives have a fitted effect of over 60% in size
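Using a luciferase readout, inhibitors were identified by reduced reporter activity in Drosophila cells coexpressing a copper-inducible Gal4–ROR gamma fusion and UAS-driven Photinus luciferase, incubated 20 hr after 700 uM copper sulfate.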
TDP1 cell noCPT – qHTS for Inhibitors of human tyrosyl-DNA phosphodiesterase 1 (TDP1): qHTS in cells in absence of CPT. DT40 Tdp1-/- hTDP1 cells, no CPT, ATP luminescence, 48 h. Potency, µM (doses to about 46.2 µM), most hits filed as inhibitors. 420,000 compounds, 15% hits. AID 686978, 2013; further: nearly all actives have a fitted effect of over 55% in size
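Camptothecin absent (DMSO only). Human TDP1-complemented DT40 knockout cells, 400 cells/well, 37 °C for minimum 48 hr; ATP measured via CellTiter-Glo, 30 min dark incubation, luminescence.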
IL1B secr inh – blocks inflammasome-driven IL-1 beta release; THP-1 LPS/ATP IL-1B secretion, AlphaLISA, 16 h; active compounds read low; activity change, % at 57.5 µM; 360,000 compounds, 4.7% hits; in the data active means activity change below about -50%; inconclusive means mostly about -30% to -49%
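Secreted IL-1B measured by AlphaLISA bead assay after 16 h compound exposure of THP-1 cells; compounds (final up to 57.5 uM) added 1 h before LPS (250 ng/mL) and ATP (1.25 mM) stimulation; lower signal means less secretion.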
DT40 TDP1 CPT – DT40-hTDP1 cell growth loss with CPT; chicken DT40 Tdp1-/-;hTDP1 cells + 20 nM CPT, ATP luminescence, 48 h; Potency, µM (doses to about 46.2 µM), hits mostly inhibitors; 420,000 compounds, 12% hits; further: nearly all actives have a fitted effect of over 55% in size
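Chicken DT40 Tdp1-/- cells stably complemented with human TDP1 were seeded at 400 cells/well in medium containing 20 nM camptothecin, exposed to pin-transferred compounds, and grown at 37 °C for at least 48 hr. Viability was read as ATP luminescence.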
ELG1 repair inh – blocks ELG1-dependent DNA repair in HEK293T cells | Potency, µM (titrated, usually from 46.1 µM), hits mostly inhibitors | 330,000 compounds, 2.3% hits | AID 504467 | HEK293T ELG1-luciferase reporter, luminescence, 16 h; DNA damage induced by 5-fluorouridine; further: nearly all actives have a fitted effect of over 55% in size
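Overnight (16 hr) co-exposure of 2,000 cells/well to 5-fluorouridine and compound at 37 °C preceded detection. Luciferase was quantified via ONE-Glo luminescence; loss of signal denotes inhibition.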
Gal4-VP16 FLuc – Gal4-VP16 reporter inhibition counter-screen | 310,000 compounds, 3.5% hits | Drosophila S2 Gal4-VP16 UAS-luciferase, luminescence, 20 h | Potency, µM (series often up to 53.6 µM), usual class: inhibitors | AID 2546;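 further: Gal4-VP16 expression switched on by copper sulfate through the metallothionein promoter; nearly all actives have a fitted effect of over 50% in size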
ELG1 FLuc counter – luciferase inhibition in cell-free luciferin readout for ELG1 hits. shares compounds with ELG1 repair inh. cell-free firefly luciferase luminescence counter-screen, ViewLux. Potency, µM (titrated, usually from 46.1 µM), hits mostly inhibitors. 350 compounds, 3% hits. AID 624247
ELG1 Luc conf – inhibits ELG1-dependent DNA repair in HEK293T cells, confirmed | HEK293T ELG1-luciferase levels, luminescence; cells co-treated with 5-fluorouridine | Potency, µM (titrated, usually from 46.1 µM), actives largely listed as inhibitors | 670 compounds, 68% hits | shares compounds with ELG1 repair inh; further: nearly all actives have a fitted effect of over 55% in size
ELG1 MMS Luc – inhibits ELG1-dependent repair under MMS stimulation in HEK293T cells; Potency, µM (doses to about 46.1 µM), most hits filed as inhibitors; AID 624249; HEK293T luciferase-tagged ELG1 level, MMS stimulated; shares compounds with ELG1 repair inh; 670 compounds, 53% hits; further: nearly all actives have a fitted effect of over 60% in size
ELG1 5FU viab – confirmation of ELG1 repair inhibitors: viability with 5FU; shares compounds with ELG1 repair inh; cell viability with 5-FU, ELG1-dependent repair; Potency, µM (top dose mostly 46.1 µM), hits mostly cytotoxic; 670 tested, under 10 active; AID 624250;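 further: ELG1-luc HEK293T cells cotreated with 5-fluorouridine at 10 µM final; viability measured 16 h after compound addition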
ELG1 MMS viab – confirmation of ELG1 repair inhibitors: viability with MMS; AID 624251; shares compounds with ELG1 repair inh; 670 compounds, 33% hits; Cell viability with MMS, ELG1-dependent DNA repair; Potency, µM (top dose mostly 46.1 µM), actives largely listed as cytotoxic;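 further: ELG1-luc HEK293T cells co-treated with 10 µM MMS; viability read 16 h after compound addition; nearly all actives have a fitted effect of over 60% in size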
Cell viab unstim – affects unstimulated cell viability, ELG1 hit counter-screen. shares compounds with ELG1 repair inh. cell viability counter-screen, unstimulated, luminescence. Potency, µM (top dose mostly 45.9 µM), most hits filed as cytotoxic. 900 compounds, 8% hits;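 further: compound exposure lasted 16 hours before reading; nearly all actives have a fitted effect of over 55% in size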
FLuc biochem – counter-screen for ELG1 repair inhibitors: firefly luciferase inhibition. shares compounds with ELG1 repair inh. purified firefly luciferase, luminescence counter-screen. Potency, µM (doses to about 57.5 µM), most hits filed as inhibitors. 350 compounds, 10% hits
Of the large screens only hits and unclear results are named; the others gave an inactive call (follow-up assays come after a bar, where shown); ! = not active in a repeat. Sampled rows, rich in hits. Any-hit rate of the full collection: about 21%. Unless noted, the call rests on the fitted dose curve; in most records, active means well fitted curve in the direction sought with a large enough effect; inconclusive means small, poorly fitted or top-dose-only effect, or another doubt; inactive means no such curve, though single readings can be large; an effect the other way counts as inactive or inconclusive.

Cc1ccc(NC(=O)CCS(=O)(=O)c2cc3[nH]c(=O)c(=O)[nH]c3cc2C)cc1	none
N#Cc1cc2cc3c(cc2nc1SCC(=O)N1CCOCC1)OCCO3	ELG1 repair inh inconclusive | ELG1 FLuc counter inactive | Cell viab unstim inconclusive | FLuc biochem inconclusive
O=C(Cc1ccc(OCCCc2ccccc2)cc1)NO	TDP1 cell noCPT 14µM, DT40 TDP1 CPT 11µM (no result: RORg inh, IL1B secr inh, ELG1 repair inh, Gal4-VP16 FLuc) | Cell viab unstim inactive
CC1(C)Cc2c(c(N3CCOCC3)nc3sc(C(=O)N4CCCCC4)c(N)c23)CO1	DT40 TDP1 CPT inconclusive, ELG1 repair inh 0.21µM | ELG1 FLuc counter inactive | ELG1 Luc conf 0.45µM | ELG1 MMS Luc inactive | ELG1 5FU viab inconclusive | ELG1 MMS viab inactive | Cell viab unstim inactive | FLuc biochem inactive
O=C(c1cccnc1)C1CCCN(Cc2ccc3c(c2)CN(C(=O)c2cccs2)CCO3)C1 (configuration not stated)	TDP1 cell noCPT inconclusive (no result: RORg inh, IL1B secr inh, ELG1 repair inh, Gal4-VP16 FLuc)
O=C1C2CC=CCC2C(=O)N1c1nc2n(n1)C(c1ccccc1)CC(c1ccccc1)N2 (configuration not stated)	none
COCCN=C1N[C@@H](c2ccc(Br)cc2)C(C(=O)OC)=C(C)N1Cc1ccccc1	TDP1 cell noCPT inconclusive, IL1B secr inh inconclusive, DT40 TDP1 CPT inconclusive
Cc1nn(-c2ccccc2)c(C)c1C(=O)OCC(=O)c1c(N)n(CC(C)C)c(=O)n(C)c1=O	TDP1 cell noCPT 18µM, IL1B secr inh inconclusive, DT40 TDP1 CPT 21µM, ELG1 repair inh 3.3µM, Gal4-VP16 FLuc inconclusive | ELG1 Luc conf 4µM | ELG1 MMS Luc 0.79µM | ELG1 5FU viab inconclusive | ELG1 MMS viab 1.3µM | Cell viab unstim inconclusive
COc1cccc(-c2cncnc2NCCc2cnc[nH]2)c1	TDP1 cell noCPT inconclusive, DT40 TDP1 CPT 2.6µM (no result: IL1B secr inh, ELG1 repair inh) | ELG1 Luc conf 1.4µM | ELG1 MMS Luc inconclusive | ELG1 5FU viab inactive | ELG1 MMS viab inactive | Cell viab unstim inconclusive
COc1ccc(OC)c(NC(=O)C(=S)NC2CCCCC2)c1	none
CCn1nc(C(=O)Nc2nc(-c3ccccn3)cs2)c2ccccc2c1=O	TDP1 cell noCPT 3.3µM, DT40 TDP1 CPT 2.9µM, ELG1 repair inh 4.1µM (no result: RORg inh, Gal4-VP16 FLuc) | ELG1 Luc conf 4.4µM | ELG1 MMS Luc 7.9µM | ELG1 5FU viab inactive | ELG1 MMS viab 13µM | Cell viab unstim inconclusive
CCSc1nnc(NC(=O)c2csc(C)c2)s1	ELG1 repair inh inconclusive | ELG1 FLuc counter inactive | Cell viab unstim inactive | FLuc biochem inconclusive
CCC(C)N(CC(=O)Nc1cccc(C)c1C)C(=O)CCl (configuration not stated)	TDP1 cell noCPT 2.3µM, IL1B secr inh -110, DT40 TDP1 CPT inconclusive, ELG1 repair inh 4.6µM | ELG1 Luc conf 14µM | ELG1 MMS Luc 1.6µM | ELG1 5FU viab inconclusive | ELG1 MMS viab 7.1µM | Cell viab unstim 28µM
O=C(/C=C1\NC2(CCCC2)Cc2ccccc21)C(=O)N/N=C/c1ccccc1O	TDP1 cell noCPT 2.1µM, DT40 TDP1 CPT 3.7µM, ELG1 repair inh 2.3µM | ELG1 Luc conf inconclusive | ELG1 MMS Luc 8.9µM | ELG1 5FU viab inactive | ELG1 MMS viab inconclusive | Cell viab unstim inactive
COc1ccc2ccccc2c1/C=N/NC(=S)Nc1cc(S(=O)(=O)N2CCOCC2)ccc1N1CCOCC1	RORg inh 2.8µM, ELG1 repair inh 1.6µM, Gal4-VP16 FLuc 10µM | ELG1 Luc conf inconclusive | ELG1 MMS Luc inactive | ELG1 5FU viab inconclusive | ELG1 MMS viab inconclusive | Cell viab unstim inactive
COc1ccccc1C(=O)Nc1ccc(C(=O)N2CCCCC2)cc1	none
COc1ccc(NC(=O)c2sc3nc(N4CCOCC4)c4c(c3c2N)CC(C)(C)OC4)cc1	ELG1 repair inh 0.41µM | ELG1 FLuc counter inactive | ELG1 Luc conf 0.35µM | ELG1 MMS Luc inactive | ELG1 5FU viab inconclusive | ELG1 MMS viab inactive | Cell viab unstim inactive | FLuc biochem inactive
CCN(CC)S(=O)(=O)c1ccc(N2CCOCC2)c(NC(=O)c2cc(-c3ccccn3)nc3ccccc23)c1	TDP1 cell noCPT 9.2µM, DT40 TDP1 CPT 13µM, ELG1 repair inh 1.8µM | ELG1 Luc conf 4.4µM | ELG1 MMS Luc 5µM | ELG1 5FU viab inactive | ELG1 MMS viab 10µM | Cell viab unstim inconclusive
OCC1OC(n2cnc3c(=S)nc[nH]c32)C(O)C1O (configuration not stated)	TDP1 cell noCPT inconclusive, DT40 TDP1 CPT 10µM! (no result: IL1B secr inh, ELG1 repair inh) | ELG1 FLuc counter inactive | ELG1 Luc conf inconclusive | ELG1 MMS Luc inconclusive | ELG1 5FU viab inconclusive | ELG1 MMS viab inconclusive | Cell viab unstim 6.3µM | FLuc biochem inactive
c1ccc(Cn2nnnc2C(c2cccnc2)N2CCN(C3CCCCC3)CC2)cc1 (configuration not stated)	ELG1 repair inh 3.3µM | ELG1 Luc conf inconclusive | ELG1 MMS Luc inconclusive | ELG1 5FU viab inactive | ELG1 MMS viab inactive | Cell viab unstim inactive
CC(=O)Nc1ccc2nc(C)n(Cc3ccc(Cl)cc3)c(=O)c2c1	TDP1 cell noCPT inconclusive, ELG1 repair inh inconclusive
COc1cc(NC(=O)CN(C)C2CCCCC2)c(C)cc1[N+](=O)[O-]	TDP1 cell noCPT inconclusive
COc1ccccc1CN1CCOc2ccc(CN3CCC(Oc4cccnc4)CC3)cc2C1	TDP1 cell noCPT inconclusive (no result: RORg inh, IL1B secr inh, ELG1 repair inh, Gal4-VP16 FLuc)
